Only some compounds are listed: those with a hit (about 2.4% of all), similar ones and a draw of the others.
D2 PAM-1: Beta-Arrestin HTS for Positive Allosteric Modulators of the Human D2 Dopamine Receptor: Potentiators | D(2) dopamine receptor (Homo sapiens), P14416 | 360,000 tested, 0.23% active | potentiation, % (test concentration not listed) | DiscoveRx D2 beta-arrestin cells, luminescence, 90 min; 100% = 57 uM dopamine signal; in the data active means potentiation above about 50%
Target sequence (P14416 whole entry, looked up): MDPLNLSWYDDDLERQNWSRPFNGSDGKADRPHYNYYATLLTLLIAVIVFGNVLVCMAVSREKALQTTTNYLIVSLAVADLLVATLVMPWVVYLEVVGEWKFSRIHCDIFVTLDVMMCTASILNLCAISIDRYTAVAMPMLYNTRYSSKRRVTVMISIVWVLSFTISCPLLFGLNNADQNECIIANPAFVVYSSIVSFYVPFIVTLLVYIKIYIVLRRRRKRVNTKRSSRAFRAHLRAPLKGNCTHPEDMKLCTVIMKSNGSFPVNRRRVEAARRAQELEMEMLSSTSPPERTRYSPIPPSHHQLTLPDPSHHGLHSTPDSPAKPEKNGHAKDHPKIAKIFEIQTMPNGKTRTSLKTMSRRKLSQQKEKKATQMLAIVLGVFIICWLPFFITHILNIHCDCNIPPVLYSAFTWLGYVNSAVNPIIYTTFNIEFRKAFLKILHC
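D2 cells co-treated with compound plus 50 nM dopamine (EC20) for 90 min at 37 deg C to detect potentiation. Beta-arrestin recruitment was read as enzyme-fragment luminescence after 1 h at ambient temperature. Full response was set by 57 uM dopamine.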
D2 PAM-2: HTS Assay for Positive Allosteric Modulators of the Human D2 Dopamine Receptor: Primary Screen for Potentiators; potentiation, % at 10 µM; 340,000 tested, 0.34% active; AID 485347, 2010; HEK293 T-REx D2, calcium flux, EC20 dopamine potentiation;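 active means potentiation over 3 SD above the plate norm, cut at about 30% in these data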
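Primary screen. Calcium kinetics in induced HEK293 T-REx D2 cells: compound pre-addition 180 s, EC20 dopamine, 180 s more.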
D2 antagonist: HTS Assay for Allosteric Antagonists of the Human D2 Dopamine Receptor: Primary Screen for Antagonists. HEK293 TREx D2 cells, calcium flux, dopamine EC80. inhibition, % at 10 µM. 340,000 tested, 2% active. AID 485344, 2010; in the data active means inhibition above about 30%; inactive means below that, where a call was filed
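Overnight-induced (tetracycline, 30 C) HEK293 T-REx cells carrying force-coupled D2 receive a no-wash calcium dye, then compound, then EC80 dopamine at 180 s; signals are read kinetically throughout.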
D2 ag-1: Beta-Arrestin HTS for Positive Allosteric Modulators of the Human D2 Dopamine Receptor: Agonists; D(2) dopamine receptor (Homo sapiens), P14416; DiscoveRx PathHunter D2 beta-arrestin, luminescence, 90 min; 100% = 57 uM dopamine signal; activation, % (test concentration not listed); 360,000 tested, 0.084% active; in the data active means activation above about 40%
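Agonist mode: compounds alone added to overnight-plated D2 PathHunter cells for 90 min at 37 C, with 57 uM final dopamine (EC100) defining full response. Beta-arrestin recruitment detected by chemiluminescent reagent, read after 1 h at ambient temperature.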
D2 ag-2: HTS Assay for Allosteric Agonists of the Human D2 Dopamine Receptor: Primary Screen for Agonists; HEK293 T-REx D2 cells, calcium flux agonist mode; activation, % at 2 µM; 340,000 tested, 0.53% active; AID 485358, 2010;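 active means activation over 3 SD above normal in the single-dose calcium agonist read, cut at about 30% in these data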
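Tetracycline-induced HEK293 T-REx cells with force-coupled D2 receptor, plated overnight at 30 C, loaded with no-wash calcium dye. After a 10 s baseline, compound was pin-added and calcium flux read kinetically for 180 s; calcium rises flagged agonists.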
A number is an active result; – = inactive; · = no result given.

SMILES | D2 PAM-1 | D2 PAM-2 | D2 antagonist | D2 ag-1 | D2 ag-2
CCOC(=O)C1(Cc2ccccc2C(F)(F)F)CCN(C2CCSC2)CC1 (configuration not stated) | – | – | 50 | – | –
Cc1ccc(C(=O)Nc2nc(-c3ccccc3)c(-c3ccccc3)o2)cc1 | – | – | – | – | –
COc1cccc(CN(Cc2ccccc2F)S(=O)(=O)c2ccc(S(=O)(=O)NCc3ccccc3)cc2)c1 | – | – | 43.0 | – | –
CC(=O)N(CCC1(C(C)C)CCOC(C)(C)C1)Cc1ccco1 (configuration not stated) | – | – | 38.4 | – | –
FC(F)(F)c1ccc(C2[C@H]3CN(Cc4ccc(-c5ccccc5)cc4)[C@H](c4ccccc4)C34CC2(c2ccccc2)C4)cc1 (some centres not stated) | – | – | 35 | – | –
CC1CCN(S(=O)(=O)c2ccc3c(c2)c(=O)c(C(=O)NCc2ccc(Cl)cc2)cn3C)CC1 | · | – | · | · | –
CCOc1ccc(NC(=O)CSc2nnc(CNC(=O)C34CC5CC(CC(C5)C3)C4)n2CC)cc1 | · | – | · | · | –
COc1cccc(OCC(O)CN2CCC(Cc3ccccc3)CC2)c1 (configuration not stated) | – | – | – | – | –
Cc1nc(-c2ccc(Cl)cc2)sc1C1(C)CC(c2cccc(F)c2)=NO1 (configuration not stated) | – | – | 30.5 | – | –
COc1ccc(C2=NN(C(=O)CSc3nc(=O)n4cc(C)ccc4n3)C(c3ccc(C)cc3)C2)cc1 (configuration not stated) | – | – | 40.6 | – | –
COc1ccc(N2CCN(CCCNC(=O)c3c(C)nn(-c4ccc(F)cc4)c3-n3cccc3)CC2)cc1 | · | – | · | · | –
CCOc1ccccc1-c1noc(CSc2nnc(-c3ccccc3)n2-c2ccc(OC)cc2)n1 | · | – | · | · | –
Cc1coc2c1c(C)cc1oc(=O)c(Cc3ccccc3)c(C)c12 | – | – | 42.8 | – | –
Cc1cccc(NC(=O)N2CCC3(CC2)Oc2ccccc2C(=O)N3Cc2ccccc2F)c1C | · | – | · | · | ·
CCC1ON(C(C)C)C2c3nc4ccccc4n3CC12 (configuration not stated) | – | – | 32.2 | – | –
COc1cccc(CC2(CO)CCN(Cc3ccc4cccc(F)c4n3)CC2)c1 | – | – | 62 | – | –
COc1ccccc1N1CCN(C2CCCN(C(=O)c3cc(C)oc3C)C2)CC1 (configuration not stated) | – | – | – | – | –
COc1ccc(OC)c(NC(=O)C2CC(/C=C/c3ccccc3)=NO2)c1 (configuration not stated) | – | – | – | – | 32.6
CCOC(=O)C1CCCN(CC(O)COc2ccccc2C(C)=O)C1 (configuration not stated) | – | – | – | – | –
Cc1ccc(-c2csc3ncnc(N4CCN(Cc5ccccc5)CC4)c23)cc1 | – | · | · | – | ·
CC(NC(=O)CN(C)CC(=O)Nc1ccc(F)c(F)c1F)c1ccccc1 (configuration not stated) | – | – | 49.4 | – | –
CC(NC(=O)c1cccs1)C(c1cccs1)N1CCN(Cc2ccccc2)CC1 (configuration not stated) | – | – | – | – | –
OC(COc1ccccc1Cl)CN1CCN(CC(O)COc2ccccc2Cl)CC1 (configuration not stated) | – | – | 70.2 | – | –
COc1ccc(-n2ncc3c(NCc4ccco4)ncnc32)cc1 | – | – | – | – | –
COc1ccc(CNC(=O)C2CCN(c3nc4ccc(C)cc4[nH]3)CC2)cc1 | · | – | · | · | –
CC1CN(C(=O)CCC(=O)N2CCN(c3ccccn3)CC2)c2ccccc2O1 (configuration not stated) | – | – | – | – | –
CN(CC/C=C1/c2ccccc2CSc2ccccc21)CCCO | – | – | – | – | –
N#Cc1cc2ccccc2nc1SCc1cccnc1 | – | – | 30 | – | –
Cc1ccccc1NC(=O)NC1CCS(=O)(=O)C1 (configuration not stated) | – | – | – | – | –

Assay outcomes as filed in PubChem.
